Bcl-B Bim block – inhibitors of Bim-Bcl-B interaction, human. Q9HD36. bead-based flow cytometry, Bim peptide-Bcl-B binding. inhibition, % at 10 µM. 190,000 compounds, 0.073% hits
Bim-Bcl-W – human Bim-Bcl-W interaction inhibition; Q92843; bead-based flow cytometry, Bim peptide-Bcl-W binding; inhibition, % at 10 µM; 190,000 compounds, 0.02% hits;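 note: higher means less fluorescent Bim peptide bound to Bcl-W beads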
Bcl-XL Bim block – inhibitors of Bim-Bcl-XL interaction, human; Bim peptide-Bcl-XL binding, bead flow cytometry, fluorescence; inhibition, % at 10 µM; 190,000 compounds, 0.04% hits; Q07817
Bfl-1 Bim block – disrupts Bim binding to human Bfl-1. Q16548. Bead-based flow cytometry, Bim-Bfl-1 binding inhibition. inhibition, % at 10 µM. 190,000 compounds, 0.12% hits
Bim-Bcl-2 – human Bim-Bcl-2 interaction inhibition; Bead-based flow cytometry, Bim peptide-Bcl-2 binding; P10415; 190,000 compounds, 0.06% hits; inhibition, % at 10 µM; in the data active = inhibition above about 40%
A number is an active result; n = inactive. This is a sample that favours compounds with a hit; in the whole collection about 0.2% have one here. Cut-off read from the data, not from the text of the source, unless noted: active = inhibition above about 40%.

SMILES	Bcl-B Bim block	Bim-Bcl-W	Bcl-XL Bim block	Bfl-1 Bim block	Bim-Bcl-2
O=C1NC(=O)C(=Cc2ccc(-c3cc(Cl)ccc3[N+](=O)[O-])o2)C(=O)N1	n	n	n	45.0	n
CCOC(=O)C1=CC(=C2C(=O)N(CC)C(=S)N(CC)C2=O)c2ccccc2O1	n	n	n	n	n
CC(C)=CCOc1c2occc2cc2ccc(=O)oc12	n	n	n	n	n
CN1CCN(c2ccc(N)cc2)CC1	61.0	n	n	n	n
CN(C)c1ccc(C=C2C(=O)NC(=O)NC2=O)cc1[N+](=O)[O-]	n	n	n	48.0	n
CN(C)c1ccc(C=C2C(=O)NC(=S)NC2=O)cc1[N+](=O)[O-]	n	n	n	n	n

From PubChem BioAssay
